# Bioassay records: PubChem BioAssay, Broad Institute
# Most compounds without a hit are left out; they make up all but 0.9% or so of the library.
# BJeLR viability: BJeLR cell viability reduction. BJeLR fibroblasts viability, CellTiterGlo ATP luminescence, 48 h; HRASV12, hTERT and SV40 LT/ST transformed. viability loss activity score, % (no concentration beside the values). actives 0.64% (n = 30,000); in the data active = viability loss activity score above about 50%;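 also: higher score means fewer live cells and less ATP luminescence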
# A1 inhib: blocks A1 activity; MEF A1-2A-BIM cells, caspase-Glo luminescence, 3 h; percent of clofoctol signal, DMSO as zero; caspase activation, % (test concentration not listed); actives 0.51% (n = 21,000); AID 2241;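 active = most replicate scores above 10, or exactly half above 10 with mean activity above 10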;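 also: effector caspase 3 and 7 activity cleaving a DEVD luciferin substrate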
# * hit, by the source's call; · = no result given.
SMILES,BJeLR viability,A1 inhib
COc1ccccc1C1CCN(Cc2cccc3ccccc23)CC1,2,2
O=C1Nc2ccccc2/C1=C\c1c(Cl)[nH]c2ccccc12,27,2
C[C@@H]1CN([C@H](C)CO)C(=O)c2cccc(NS(C)(=O)=O)c2O[C@H]1CN(C)Cc1ccccc1,13,·
C[C@@H]1CN([C@H](C)CO)C(=O)c2cc(NC(=O)c3ccncc3)ccc2O[C@@H]1CN(C)C(=O)Nc1ccc(C(F)(F)F)cc1,-1,0
Cc1c(C(=O)Nc2ccccc2Br)oc2ccc(S(=O)(=O)N3CCCC3)cc12,-1,60*
COc1cccc2sc(=NC(=O)Cc3cccc4ccccc34)n(C)c12,5,10*
Cc1cc(C)cc(NC(=O)c2cc3ccccc3o2)c1,4,-4
COc1ccc(CNC(=O)CN2N=C(c3ccc(Cl)cc3)CCC2=O)c(OC)c1,0,-1
Cc1ccccc1C(=O)Nc1cccc(-c2cn3ccccc3n2)c1,5,-1
C=CCn1c(=S)sc2c(SCC(N)=O)ncnc21,7,·
C[C@@H]1O[C@@H](O[C@H]2[C@H](O[C@H]3CC[C@@]4(C)C(CC[C@]5(C)C4CC=C4[C@@H]6CC(C)(C)CC[C@]6(C(=O)O[C@@H]6O[C@H](CO[C@@H]7O[C@H](CO)[C@@H](O)[C@H](O)[C@H]7O)[C@@H](O)[C@H](O)[C@H]6O)CC[C@]45C)[C@]3(C)CO)OC[C@H](O)[C@@H]2O)[C@H](O)[C@H](O)[C@H]1O (stereo not given in full),-4,0
Cc1ccc2nc(S/C=C/C(=O)c3ccccc3)[nH]c2c1,72*,5
O=c1nc2sc3ccccc3n2c(=O)n1-c1ccccc1,3,-1
Cc1cc(Oc2nc3cc(Cl)ccc3s2)c2cc(Cl)ccc2n1,-4,0
O=C(CCn1c(SCc2cccc(F)c2)nc2ccccc2c1=O)NCCc1ccccc1,-2,19*
CC(=O)N[C@H]1[C@H](O[C@H]2CC[C@@]3(C)C(CC[C@]4(C)C3CC=C3[C@@H]5CC(C)(C)CC[C@]5(C(=O)OC5OCC(O)C(O)C5O)C(O)C[C@]34C)C2(C)C)O[C@H](COC2OCC(O)C(OC3OCC(O)C(O)C3O)C2O)[C@@H](O[C@@H]2O[C@@H](C)[C@H](O)[C@@H](O)[C@H]2O[C@@H]2O[C@@H](C)[C@H](O)[C@@H](O)[C@H]2O)[C@@H]1O (stereo not given in full),1,35*
O=C1C=CC(=O)c2c(O)c(Cl)c(Cl)c(O)c21,54*,-5
C=CCOc1ccc2c3c(c(=O)oc2c1)CCC3,-4,-1
C[C@@H]1CCOC(=O)C=CC=CC(=O)O[C@@H]2C[C@H]3O[C@@H]4C=C(C(=O)O)CC[C@]4(COC(=O)[C@H]1O)[C@]2(C)[C@]31CO1,71*,1
Cc1ccc(S(=O)(=O)Nc2ccc3c(c2)C(=O)N([C@H](C)CO)C[C@H](C)[C@H](CN(C)C)O3)cc1,-3,0
C[C@@H]1CN([C@@H](C)CO)C(=O)c2cccc(NC(=O)C3CCOCC3)c2O[C@@H]1CN(C)S(=O)(=O)c1ccc(F)cc1,1,·
COc1cc2c(c(OC)c1OC)-c1cc3c(cc1C[C@H]1C(=O)OC[C@@H]1C2)OCO3,42,1
C=CCc1ccc(O[C@@H]2O[C@H](CO[C@@H]3O[C@@H](C)[C@H](O)[C@@H](O)[C@H]3O)[C@@H](O)[C@H](O)[C@H]2O)c(O)c1,1,1
Cc1ccc2nc(-c3ccccc3)cn2c1,78*,-7
CN(C)c1ccc(C(c2nnnn2CCOC(=O)Nc2ccc(Cl)cc2)N2CCOCC2)cc1 (stereo not given),-7,·
SMILES,BJeLR viability,A1 inhib
O=S1(=O)CC(O)C(S(=O)(=O)c2ccc(Cl)cc2)C1 (stereo not given),-3,0
Cc1ccnc(Nc2nc3ccccc3o2)n1,50*,·
COc1cc([C@@H]2c3cc4c(cc3[C@H](O)[C@H]3COC(=O)[C@H]23)OCO4)cc(OC)c1OC,54*,2
O=C(NCc1cccnc1)/C(=C\c1ccc(Br)cc1)S(=O)(=O)c1ccccc1,7,1
COc1ccc(NC(=O)N(C)C[C@H]2Oc3c(NS(=O)(=O)c4cn(C)cn4)cccc3C(=O)N([C@H](C)CO)C[C@@H]2C)cc1,-3,·
C[C@@H]1CN([C@@H](C)CO)C(=O)c2cccc(NC(=O)Nc3ccc4c(c3)OCO4)c2O[C@H]1CN(C)Cc1ccc(C(=O)O)cc1,9,·
Cc1[nH]c2ccccc2c1C(O)c1cccnc1 (stereo not given),-2,1
CCc1c(C)c(C#N)c2[nH]c3ccccc3n2c1=O,101*,3
CC(=O)NCCSc1nc(-c2cccs2)cc(-c2ccc(F)cc2)c1C#N,-9,10*
